The values below come from PubChem BioAssay (Tox21).

A short description of experiment [1]: qHTS assay to identify small molecule agonists of the constitutive androstane receptor (CAR) signaling pathway - cell viability counter screen (AID 1224836). Further: nearly all actives have a fitted effect of over 45% in size. An outline of the steps: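 23 h treatment, 37 C, 5% CO2. Cell line: HepG2 stably expressing hCAR with a CYP2B6-2.2kb construct. Co-treatment: PK11195, 0.75 uM final. Read-out: CellTiter-Fluor fluorescence intensity.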

Experiment [2] addresses Nuclear receptor subfamily 1 group I member 3 (Homo sapiens) (UniProt Q14994). Briefly: qHTS assay to identify small molecule antagonists of the constitutive androstane receptor (CAR) signaling pathway (AID 1224838).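 Further: HepG2 cells stably expressing hCAR with CYP2B6 luciferase reporter stimulated by CITCO; nearly all actives have a fitted effect of over 40% in size.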 An outline of the steps:
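Quantitative HTS in double-stable HepG2-CYP2B6-hCAR cells. After 4 h plating, cells get compound (15 concentrations) and CITCO at 50 nM final, incubate 24 h at 37 C, then ONE-Glo luminescence is read.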
On the technique in general: In qHTS, concentration-response curves come from the screen itself.

Experiment [3] has the same target. Nature of the experiment: qHTS assay to identify small molecule agonists of the constitutive androstane receptor (CAR) signaling pathway (AID 1224839). Further: nearly all actives have a fitted effect of over 15% in size. Further: potency means the concentration at half of the fitted maximal effect.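 On activation: HepG2 cells stably carrying human CAR and a CYP2B6 luciferase reporter.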 Summed up: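 Compounds tested at 15 concentrations on HepG2 cells stably harbouring hCAR and CYP2B6-2.2kb reporter constructs, co-treated with PK11195 (0.75 uM final), 24 h at 37 C; luminescent reporter signal quantified.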

A short description of experiment [4]: qHTS assay to identify small molecule antagonists of the estrogen related receptor signaling pathway with the pleiotropic PPARgamma coactivator (PGC) from Tox21 10K library - cell viability counter screen (AID 1224840; active means well fitted cell-killing curve with a large enough effect in the repeat runs, not every such curve was filed as active; further: nearly all actives have a fitted effect of over 40% in size). An outline of the steps: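 Compounds in DMSO, alongside positive and negative controls, were pinned onto PGC/ERR cells (2,000 per well). Exposure lasted 17.5 hours at 37 C, followed by a 30-minute CellTiter-Fluor incubation and fluorescence reading.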

A short description of experiment [5]: qHTS assay to identify small molecule antagonists of the estrogen related receptor signaling pathway with the pleiotropic PPARgamma coactivator (PGC) from Tox21 10K library (AID 1224841; call rule not given here; further: actives are mostly falling curves and most rising ones were filed inactive; nearly all actives have a fitted effect of over 50% in size). An outline of the steps: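 Compound exposure ran 18 hours at 37 C in PGC/ERR cells (2,000/well) that had first rested 6 hours in a 37 C/5% CO2 incubator. Luciferase activity was then detected with One-Glo after a 30-minute room-temperature step.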

The target of experiment [6] is Thyrotropin receptor (Homo sapiens) (UniProt P16473). Nature of the experiment: qHTS assay to identify small molecule agonists of the thyroid stimulating hormone receptor (TSHR) signaling pathway (AID 1224843; calls by dose curve; further: nearly all actives have a fitted effect of over 45% in size). Summed up:
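Screening of the Tox21 10K collection used HEK293 cells engineered with TSHR at 800 cells per well. After a 30-min room-temperature compound exposure, HTRF cAMP reagents were added and fluorescence recorded 1 h later.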

Experiment [7] in a line: qHTS assay to identify small molecule agonists of the hypoxia (HIF-1) signaling pathway - cell viability counter screen (AID 1224844; calls by dose curve; further: nearly all actives have a fitted effect of over 50% in size). An outline of the steps:
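Luminescent ATP content (CellTiter-Glo, 30 min, room temperature) served as the viability measure in HRE-bla ME-180 cells exposed to compounds for 17 hrs in low-serum medium (0.5% dialyzed FBS).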

A short description of experiment [8]: qHTS assay to identify small molecule agonists of H2AX (AID 1224845; active means well fitted activation curve with a large enough effect in the signal ratio in the repeat runs, not every such curve was filed as active; the % refers to the signal ratio). Summed up:
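Phospho-H2AX Ser139 measured by HTRF (ex 320 nm; em 665 and 620 nm) after 24 hr antibody incubation. Compounds, 15 concentrations, 0.76% DMSO, were applied to CHO-K1 cells for 3hr at 37C before lysis.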

The nature of experiment [9]: qHTS assay to identify small molecule agonists of the hypoxia (HIF-1) signaling pathway (AID 1224846; active means well fitted activation curve with a large enough effect in the signal ratio in the repeat runs, not every such curve was filed as active; the % refers to the signal ratio; further: potency means the concentration at half of the fitted maximal effect). An outline of the steps: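 Measured by blue/green FRET after loading CCF4-AM: beta-lactamase expressed from a hypoxia response element in ME-180 cells. Test agents were delivered in DMSO and left 17 hrs; cells had been plated 5 hrs earlier in low-serum (0.5% dialyzed FBS) medium.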

Experiment [10] can be described thus: qHTS assay to identify small molecule antagonists of the estrogen related receptor (ERR) signaling pathway from Tox21 library (AID 1224848). Further: nearly all actives have a fitted effect of over 50% in size. Summed up: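 Antagonist-mode screen of the Tox21 10K library in an NTP-provided ERR reporter cell line; 18 h compound exposure at 37 C, luminescence measured with ONE-Glo.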
Experiment [11] is described as follows: qHTS assay to identify small molecule agonists of the estrogen related receptor (ERR) signaling pathway from Tox21 library (AID 1224849; calls by dose curve; further: nearly all actives have a fitted effect of over 15% in size). The settings on record: ERR reporter cell line, ONE-Glo luciferase, 18 h; at 92.4 µM (top of the series). An outline of the steps:
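We plated ERR reporter cells, waited 6 h, added compounds in DMSO by pin tool and incubated them 18 h at 37 C. ONE-Glo was then added and luminescence read after 30 min.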

Experiment [12] is described as follows: qHTS RealTime-Glo MT Cell Viability Assay in HepG2 cells - 24 hour (AID 1224867). Further: nearly all actives have a fitted effect of over 50% in size. Further: potency means the concentration at half of the fitted maximal effect. Summed up:
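HepG2 suspension premixed with RealTime-Glo reagents is plated at 600 cells per well and left 5 h at 37 C/5% CO2. Compounds in DMSO then go in, and bioluminescence reflecting viable cell number is recorded over 40 h.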

Experiment [13] is described as follows: qHTS RealTime-Glo MT Cell Viability Assay in HEK293 cells - 32 hour (AID 1224868). Further: nearly all actives have a fitted effect of over 50% in size. Further: potency means the concentration at half of the fitted maximal effect. An outline of the steps: (§1)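 Reads taken at 0, 8, 16, 24, 32 and 40 h from the same wells. HEK293 cells (600/well) carried RealTime-Glo reagents from seeding, with compound added after a 5 h settle at 37 C.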
Experiment [14] is described as follows: A CellTox Green Cytotoxicity Assay to monitor cytotoxicity in HEK293 cells - 0 hour (AID 1224869). Further: nearly all actives have a fitted effect of over 50% in size. Summed up: (§2)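 Each value comes from one timepoint of a single continuous run in which HEK293 cells with CellTox Green were exposed to compound for up to 40 h at 37 C, dye fluorescence rising with cell death.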
Experiment [15] can be described thus: qHTS RealTime-Glo MT Cell Viability Assay in HepG2 cells - 40 hour (AID 1224870). Further: nearly all actives have a fitted effect of over 50% in size. Further: potency means the concentration at half of the fitted maximal effect. Summed up:
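Real-time viability: cells seeded at 600 per well together with NanoLuc and cell-permeant prosubstrate, compounds added after 5 h incubation. Luminescence tracked at 0, 8, 16, 24, 32 and 40 h of exposure.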

Experiment [16] in a line: A CellTox Green Cytotoxicity Assay to monitor cytotoxicity in HEK293 cells - 40 hour (AID 1224871). Further: nearly all actives have a fitted effect of over 45% in size. Further: potency means the concentration at half of the fitted maximal effect. Summed up: as §2
Experiment [17] can be described thus: qHTS RealTime-Glo MT Cell Viability Assay in HEK293 cells - 16 hour (AID 1224872). Further: nearly all actives have a fitted effect of over 50% in size. Further: potency means the concentration at half of the fitted maximal effect. An outline of the steps: as §1
The nature of experiment [18]: qHTS assay to identify small molecule agonists of H2AX - cell viability counter screen (AID 1224847; calls by dose curve; further: top concentration of the series differs between compounds; nearly all actives have a fitted effect of over 30% in size). Summed up:
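Compounds tested at 15 concentrations were incubated 3 hr at 37C with wild-type CHO-K1 cells; cellular ATP-based luminescence (CellTiter-Glo) indicated viability.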

Experiment [19] in a line: qHTS assay to identify small molecule antagonists of the constitutive androstane receptor (CAR) signaling pathway - cell viability counter screen (AID 1224837). Further: nearly all actives have a fitted effect of over 45% in size. Summed up: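 Fluorescence from CellTiter-Fluor served as the viability signal. Human hepatoma HepG2 cells stably bearing hCAR and CYP2B6-2.2kb received compound plus CITCO (50 nM final) for 23 hr.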

Molecules are shown by their SMILES. Values joined by “and” are separate entries in the source; they are usually repeats but may differ in a detail not shown here. Identical values can stand only once. Records with an inconclusive call do not appear. Some compounds were tested as several samples or in several runs, with calls that do not always agree. Active and inactive are the calls of the source. Unless noted, the call rests on the fitted dose curve; in most records, active means well fitted curve in the direction sought with a large enough effect in the repeat runs; inconclusive means weak or mixed curves; inactive means no such curve, though single readings can be large; an effect the other way counts as inactive or inconclusive.
On the % scale 0 is the no-effect control and ±100 the full control effect.

Chain of Nuclear receptor subfamily 1 group I member 3 (Homo sapiens) (Q14994 whole entry, looked up): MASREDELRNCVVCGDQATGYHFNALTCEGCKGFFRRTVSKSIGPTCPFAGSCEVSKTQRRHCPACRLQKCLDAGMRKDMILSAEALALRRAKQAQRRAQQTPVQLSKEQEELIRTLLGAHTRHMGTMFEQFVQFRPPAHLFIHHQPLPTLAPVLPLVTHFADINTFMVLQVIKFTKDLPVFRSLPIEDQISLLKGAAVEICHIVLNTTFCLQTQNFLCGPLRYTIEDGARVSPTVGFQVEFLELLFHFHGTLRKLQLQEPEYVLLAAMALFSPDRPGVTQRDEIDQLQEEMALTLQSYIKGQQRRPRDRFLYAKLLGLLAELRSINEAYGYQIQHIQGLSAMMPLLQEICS
Chain of Thyrotropin receptor (Homo sapiens) (P16473 whole entry, looked up): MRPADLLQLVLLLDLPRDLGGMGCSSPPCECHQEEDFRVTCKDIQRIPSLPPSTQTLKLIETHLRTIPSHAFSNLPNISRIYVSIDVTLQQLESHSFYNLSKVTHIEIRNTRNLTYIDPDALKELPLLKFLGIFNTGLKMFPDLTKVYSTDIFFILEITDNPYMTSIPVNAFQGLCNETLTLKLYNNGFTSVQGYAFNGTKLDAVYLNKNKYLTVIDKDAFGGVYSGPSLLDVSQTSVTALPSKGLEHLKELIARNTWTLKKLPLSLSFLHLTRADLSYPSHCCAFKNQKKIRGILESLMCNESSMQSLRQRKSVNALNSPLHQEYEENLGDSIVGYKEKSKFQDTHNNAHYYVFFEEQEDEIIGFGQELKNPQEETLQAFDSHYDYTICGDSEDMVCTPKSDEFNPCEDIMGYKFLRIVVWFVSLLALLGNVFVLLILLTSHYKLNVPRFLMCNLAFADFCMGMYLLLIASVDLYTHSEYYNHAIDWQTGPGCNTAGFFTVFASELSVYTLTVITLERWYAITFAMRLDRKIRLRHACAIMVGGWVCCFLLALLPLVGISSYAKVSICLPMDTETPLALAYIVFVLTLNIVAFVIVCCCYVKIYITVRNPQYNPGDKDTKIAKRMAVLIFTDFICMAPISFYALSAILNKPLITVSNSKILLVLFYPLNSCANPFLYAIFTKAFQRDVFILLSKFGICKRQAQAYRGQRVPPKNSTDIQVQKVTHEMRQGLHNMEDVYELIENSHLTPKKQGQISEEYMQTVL

Regarding `CN1C(=O)c2ccc([N+](=O)[O-])cc2C1=O`, the Potency entry in [1], in [2], in experiment [3], in experiment [4], in experiment [5] and in experiment [6] was “inactive” throughout. In addition, the Potency entry in experiment [7], in [8], in experiment [9], in experiment [10], in experiment [12] and in experiment [13] was “inactive” in each case. Also, the Potency result in experiment [14], in [15], in [16] and in experiment [17] was “inactive” in each case. The activity change, positive = activation in experiment [11] was 7.36% (inactive).
On to `CCCCCCC(O)CCCCCCCCCCC(=O)O` (stereo not given), for which the Potency result in [1], in experiment [2], in experiment [3], in experiment [4], in [5] and in [6] was “inactive” each time. Also, the Potency entry in experiment [7], in experiment [8], in [9], in [18], in experiment [12] and in experiment [14] was “inactive” throughout. Also, the Potency entry in experiment [15], in [16] and in [17] was “inactive” throughout. Further, the activity change, positive = activation in [11] was -9.99% (inactive) and -15.5% (inactive).
Take `O=C1Nc2ccccc2C1(c1ccc(O)cc1)c1ccc(O)cc1`: the Potency entry in experiment [1], in experiment [19], in [4], in experiment [6], in experiment [8] and in experiment [9] was “inactive” in each case. Further, the Potency entry in experiment [18], in experiment [12], in experiment [14], in [15], in experiment [16] and in [17] was “inactive” throughout. For the same molecule, in experiment [13], the Potency is 49 µM (active) and inactive.
As for `CCN(CC)c1ccc2c(C)cc(=O)oc2c1`, the Potency result in experiment [2], in [4], in experiment [6], in experiment [8], in experiment [18] and in experiment [12] was “inactive” in each case. For the same molecule, the Potency entry in [14], in [15] and in [16] was “inactive” throughout. The Potency in [3] is 27.5 µM (active) and 48.6 µM (active); in experiment [9], 44 µM (active) and 43.6 µM (active); in experiment [17] it was 39.2 µM (active).
As for `Clc1ccc2c(c1)C(N1CCNCC1)=Nc1ccccc1O2`, the Potency result in [4], in experiment [6], in experiment [7], in experiment [8] and in experiment [14] was “inactive” in each case. Besides, the Potency is 54.9 µM (active) in [12]; 43.6 µM (active) and 26.8 µM (active) in [13]; 54.9 µM (active) in experiment [15]; 26.8 µM (active) in experiment [16].
Consider `c1ccc2cc3c(ccc4ccccc43)cc2c1`, for which the Potency entry in experiment [1], in [2], in experiment [4], in [6], in experiment [7] and in experiment [8] was “inactive” in each case. Further, the Potency entry in experiment [9], in [18], in [12], in experiment [14], in [15] and in experiment [16] was “inactive” each time. For the same molecule, the Potency entry in experiment [17] is “inactive”.
